A short description of assay [1]: Nuclear factor erythroid 2-related factor 2/antioxidant responsive element (Nrf2/ARE) small molecule agonists: qHTS cell viability counter screen in human keratinocytes (AID 1919968; active = well fitted curve in the direction sought with a large enough effect in the repeat runs; an effect the other way counts as inactive or inconclusive; note: nearly all actives have a fitted effect of over 55% in size; note: potency is the fitted concentration of half-maximal effect). The method, boiled down:
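KeratinoSens HaCaT cells, 1,500/well, preincubated 5 h, then exposed to compounds in DMSO for 23 h at 37 C/5% CO2. Viability read as CellTiter-Fluor fluorescence after 1 h, in the same wells as the ARE-luciferase read.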
(In general: qHTS replaces the single test concentration by a dilution series.)

For assay [2], the target named is KiSS-1 receptor (Homo sapiens) (UniProt Q969F8). Put plainly: Human kisspeptin (KISS1R) small molecule agonists, calcium flux assay in KISS1R-HEK293 cells (AID 1920064; active = well fitted curve in the direction sought with a large enough effect in the repeat runs; an effect the other way counts as inactive or inconclusive). The method, boiled down: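 HEK293 cells stably expressing human KISS1R were loaded with calcium dye for 1 h at 37 C, then given compound; fluorescence (Ex/Em 480/540) was read kinetically for 3 min. Fifteen concentrations, triplicate.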
Chain of KiSS-1 receptor (Homo sapiens) (Q969F8 whole entry, looked up): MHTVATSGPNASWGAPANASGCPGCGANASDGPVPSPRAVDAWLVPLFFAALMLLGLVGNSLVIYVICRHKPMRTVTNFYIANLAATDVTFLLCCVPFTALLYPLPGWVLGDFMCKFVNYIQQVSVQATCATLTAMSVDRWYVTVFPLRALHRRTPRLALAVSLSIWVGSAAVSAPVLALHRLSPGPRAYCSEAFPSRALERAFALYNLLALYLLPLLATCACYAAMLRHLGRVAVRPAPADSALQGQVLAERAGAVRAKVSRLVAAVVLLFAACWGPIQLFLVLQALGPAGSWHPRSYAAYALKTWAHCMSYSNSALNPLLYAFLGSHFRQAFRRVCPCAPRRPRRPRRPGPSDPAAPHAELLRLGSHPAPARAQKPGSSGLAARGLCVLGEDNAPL
On the technique in general: Calcium assays in cells follow changes in intracellular calcium, usually with a dye or a luminescent sensor.

Assay [3] in a line: G protein-coupled receptor (GPCR) small molecule agonists, calcium flux assay: HEK293 wild type cell line counter screen (AID 1920065). The method, boiled down: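 Wild-type HEK293 cells plated 18 h, loaded with calcium dye 1 h at 37 C, then compounds added in agonist mode (ATP as positive control). Kinetic fluorescence Ex/Em 480/540 recorded 3 min at 1 sec intervals; 15 concentrations, triplicate.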

Assay [4] can be described thus: p53 small molecule agonists, cell-based qHTS assay with human liver microsomes (AID 1963577). The method, boiled down:
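p53RE-bla reporter cells were pre-incubated 5 h at 37 C, then treated with compounds plus human liver microsomes (0.5 mg/mL final) and NADPH (0.5 mg/mL final) for 16 h at 37 C. Beta-lactamase activity was read by LiveBLAzer fluorescence after 2 h at room temperature.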

A short description of assay [5]: p53 small molecule agonists, cell-based qHTS assay with rat liver microsomes (AID 1963578). The method, boiled down:
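p53RE-bla cells were exposed to compounds together with rat liver microsomes (0.5 mg/mL final) and NADPH (0.5 mg/mL final) for 16 h at 37 C, then read by LiveBLAzer beta-lactamase fluorescence after 2 h at room temperature.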

Assay [6] is described as follows: p53 small molecule agonists, cell-based qHTS assay with human liver microsomes: qHTS cell viability counter screen (AID 1963579). Note: nearly all actives have a fitted effect of over 45% in size. The method, boiled down: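 p53RE-bla cells (4,000/well) were pre-incubated 5 h at 37 C, then given compounds in DMSO plus human liver microsomes (0.5 mg/mL final) and NADPH (0.5 mg/mL final) for 16 h at 37 C. Viability was read by CellTiter-Glo luminescence.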

Assay [7] can be described thus: p53 small molecule agonists, cell-based qHTS assay with rat liver microsomes: qHTS cell viability counter screen (AID 1963580). Note: nearly all actives have a fitted effect of over 45% in size. The method, boiled down: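 Intracellular ATP, by CellTiter-Glo luminescence, defines viability. HCT-116 p53RE-bla cells, 4,000 per well, were compound-treated in the presence of rat liver microsomes and NADPH for 16 h at 37 C.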
Assay [8] in a line: p53 small molecule agonists, cell-based qHTS assay: qHTS cell viability counter screen (AID 1963581). Note: nearly all actives have a fitted effect of over 45% in size. The method, boiled down: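 p53RE-bla HCT-116 cells, compounds added 5 h after plating and incubated 16 h at 37 C. Cytotoxicity measured in the same wells as intracellular ATP by CellTiter-Glo luminescence after 30 min at room temperature.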
Assay [9] in a line: p53 small molecule agonists, cell-based qHTS assay (AID 1963582; active = well fitted activation curve with a large enough effect in the signal ratio in the repeat runs, not every such curve was filed as active; the % refers to the signal ratio). The method, boiled down: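 p53RE-bla reporter cells, compounds added in DMSO after 5 h plating, incubated 16 h at 37 C. Beta-lactamase read via 2 h room-temperature LiveBLAzer B/G FRET substrate, fluorescence intensity.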
The target of assay [10] is 5-hydroxytryptamine receptor 2A (Homo sapiens) (UniProt P28223). Description: 5-hydroxytryptamine receptor 2A (HTR2A) small molecule antagonists, cell-based qHTS assay (AID 1963586). Note: nearly all actives have a fitted effect of over 45% in size. The method, boiled down: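 Antagonist-mode intracellular calcium assay: DOI (4 nM) added after 5 min compound pre-incubation at room temperature to dye-loaded HTR2A-CHO cells. Fluorescence followed for 3 min, sampled every second.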
Chain of 5-hydroxytryptamine receptor 2A (Homo sapiens) (P28223 whole entry, looked up): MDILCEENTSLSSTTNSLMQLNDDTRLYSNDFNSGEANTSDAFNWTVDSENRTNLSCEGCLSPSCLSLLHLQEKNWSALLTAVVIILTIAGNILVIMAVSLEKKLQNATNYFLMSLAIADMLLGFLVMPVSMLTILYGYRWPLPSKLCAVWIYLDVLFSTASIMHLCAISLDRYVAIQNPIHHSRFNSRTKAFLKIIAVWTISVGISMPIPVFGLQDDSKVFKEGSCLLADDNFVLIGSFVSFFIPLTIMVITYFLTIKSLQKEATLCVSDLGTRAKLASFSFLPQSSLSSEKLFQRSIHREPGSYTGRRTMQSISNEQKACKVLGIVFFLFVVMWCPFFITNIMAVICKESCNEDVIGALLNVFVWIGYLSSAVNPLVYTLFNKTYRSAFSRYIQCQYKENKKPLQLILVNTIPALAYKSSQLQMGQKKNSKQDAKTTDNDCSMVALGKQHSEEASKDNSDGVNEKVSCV

Assay [11] shares this target. Description: 5-hydroxytryptamine receptor 2A (HTR2A) small molecule agonists, cell-based qHTS assay (AID 1963587). Note: nearly all actives have a fitted effect of over 30% in size. Note: potency is the fitted concentration of half-maximal effect. The method, boiled down:
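Kinetic calcium-flux fluorescence (2 min, 1 sec intervals) after compound addition in agonist mode. HTR2A-CHO cells were cultured 18 h, then dye-loaded 1 h at 37 C.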

For assay [12], the target named is Muscarinic acetylcholine receptor M1 (Homo sapiens) (UniProt P11229). Put plainly: Cholinergic receptor muscarinic 1 (CHRM1) small molecule antagonists, cell-based qHTS assay (AID 1963588). Note: nearly all actives have a fitted effect of over 40% in size. Note: potency is the fitted concentration of half-maximal effect. The method, boiled down:
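CHRM1-CHO calcium-flux assay, antagonist mode. Cells were seeded 18 h, dye-loaded 1 h at 37 C and given compound for 5 min at RT, then acetylcholine was added at 50nM. FDSS fluorescence was read 3 min; 15 concentrations, three runs.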

For assay [13] the target is unchanged. Put plainly: Cholinergic receptor muscarinic 1 (CHRM1) small molecule agonists, cell-based qHTS assay (AID 1963589). Note: nearly all actives have a fitted effect of over 35% in size. The method, boiled down: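 CHO cells stably expressing human CHRM1 were loaded with calcium dye for 1 h at 37 C, then compound was added in agonist mode. Intracellular calcium fluorescence was followed kinetically at 1 s intervals. Fifteen concentrations were tested in three independent runs.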

A short description of assay [14]: cAMP Responsive Elements (CRE) small molecule agonists, cell-based qHTS assay (AID 1963590). The method, boiled down:
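CRE-bla HEK 293T cells, 2,000/well in DMEM with 10% dialyzed FBS and 25 mM HEPES, pre-incubated 18 h at 37 C, then exposed to compound 3 h at 37 C. Beta-lactamase reporter read with LiveBLAzer B/G FRET substrate after 2 h at room temperature.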

Assay [15] addresses Beta-2 adrenergic receptor (Homo sapiens) (UniProt P07550). Put plainly: Adrenergic beta2 receptor (ADRB2) small molecule antagonists, cell-based qHTS assay (AID 1963592). Note: series mostly up to about 92 µM; nearly all actives have a fitted effect of over 50% in size. The method, boiled down:
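Cells (CHO, stable ADRB2 overexpression) incubated 18-20hr at 37C; compounds added from DMSO; agonist mix (1nM isoproterenol, 100uM IBMX, 25uM Ro-20-1724) added; 0.5hr RT; d2-cAMP and anti-cAMP-cryptate added; 1hr RT; 665/615 nm read.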

Assay [16] has the same target. Description: Adrenergic beta2 receptor (ADRB2) small molecule agonists, cell-based qHTS assay (AID 1963593).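 Note: CHO cells stably overexpressing human ADRB2.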 The method, boiled down:
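CHO cells stably over-expressing ADRB2 were plated overnight at 37C, then dosed with compounds plus a stimulation mix containing 100uM IBMX and 25uM Ro-20-1724 for 0.5hr at room temperature. cAMP was measured by HTRF competition, 1hr.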

Assay [17] concerns the target D(2) dopamine receptor (Homo sapiens) (UniProt P14416). Put plainly: Dopamine D2 receptor (DRD2) small molecule agonists, cell-based qHTS assay (AID 1963594). Note: nearly all actives have a fitted effect of over 35% in size. The method, boiled down:
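cAMP accumulation in DRD2-HEK293 cells measured by HTRF after 1 h detection; compounds added 10 min before NKH477 (200nM […]) forskolin-analogue stimulation, 30 min at room temperature, with Ro20-1724 present at 0.1 mM final.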

The target is the same in assay [18]. Description: Dopamine D2 receptor (DRD2) small molecule antagonists, cell-based qHTS assay (AID 1963595; active = well fitted inhibition curve with a large enough effect in the signal ratio in the repeat runs, with a control signal flat; the % refers to the signal ratio). The method, boiled down: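 Antagonist mode in DRD2-HEK293 cells: after compound addition with 0.1 mM Ro20-1724, cells received quinpirole (12 nM) and NKH477 (200 nM) for 30 min at room temperature; HTRF cAMP read after 1 h detection.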
Assay [19] in a line: cAMP Responsive Elements (CRE) small molecule antagonists, cell-based qHTS assay (AID 1963591; active = well fitted inhibition curve with a large enough effect in the signal ratio in the repeat runs, not every such curve was filed as active; the % refers to the signal ratio). The method, boiled down:
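CRE-bla HEK293T cells plated 18 h, then given compound plus NKH477 at 0.25 uM final for 3 h at 37C. Beta-lactamase reporter read with LiveBLAzer B/G FRET substrate after 2 h at room temperature.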

A short description of assay [20]: Nuclear factor erythroid 2-related factor 2/antioxidant responsive element (Nrf2/ARE) small molecule agonists: luciferase reporter gene qHTS assay in human keratinocytes (AID 1919969). Note: nearly all actives have a fitted effect of over 35% in size.

Each structure is given as a SMILES string. Inconclusive results are not listed. Calls of active or inactive are those of the source. Unless noted, calls come from the whole dose curve.

Chain of Muscarinic acetylcholine receptor M1 (Homo sapiens) (P11229 whole entry, looked up): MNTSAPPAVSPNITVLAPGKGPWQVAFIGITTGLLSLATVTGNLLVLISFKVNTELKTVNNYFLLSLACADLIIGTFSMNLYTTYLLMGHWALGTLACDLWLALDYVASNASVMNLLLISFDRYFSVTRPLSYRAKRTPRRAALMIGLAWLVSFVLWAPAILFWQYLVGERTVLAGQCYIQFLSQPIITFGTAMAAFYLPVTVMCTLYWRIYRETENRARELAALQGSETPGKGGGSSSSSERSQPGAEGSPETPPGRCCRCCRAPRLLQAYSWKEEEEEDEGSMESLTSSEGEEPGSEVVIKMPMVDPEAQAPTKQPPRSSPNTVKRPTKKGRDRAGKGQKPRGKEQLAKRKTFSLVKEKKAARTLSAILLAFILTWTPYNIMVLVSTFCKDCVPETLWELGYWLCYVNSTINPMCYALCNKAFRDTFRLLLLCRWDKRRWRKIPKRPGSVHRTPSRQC
Chain of D(2) dopamine receptor (Homo sapiens) (P14416 whole entry, looked up): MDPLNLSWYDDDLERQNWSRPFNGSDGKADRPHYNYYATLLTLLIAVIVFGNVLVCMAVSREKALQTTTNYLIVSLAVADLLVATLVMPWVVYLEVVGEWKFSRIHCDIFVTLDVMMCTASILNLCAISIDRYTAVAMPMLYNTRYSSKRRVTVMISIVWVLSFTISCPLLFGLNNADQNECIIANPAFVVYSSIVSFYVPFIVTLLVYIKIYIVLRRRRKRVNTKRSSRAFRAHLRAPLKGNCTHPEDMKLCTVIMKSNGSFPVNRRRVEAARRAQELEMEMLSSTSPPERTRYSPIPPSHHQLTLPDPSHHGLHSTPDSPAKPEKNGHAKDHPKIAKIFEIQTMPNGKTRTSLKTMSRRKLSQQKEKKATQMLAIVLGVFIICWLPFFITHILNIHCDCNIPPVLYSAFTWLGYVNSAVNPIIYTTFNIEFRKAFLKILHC
Chain of Beta-2 adrenergic receptor (Homo sapiens) (P07550 whole entry, looked up): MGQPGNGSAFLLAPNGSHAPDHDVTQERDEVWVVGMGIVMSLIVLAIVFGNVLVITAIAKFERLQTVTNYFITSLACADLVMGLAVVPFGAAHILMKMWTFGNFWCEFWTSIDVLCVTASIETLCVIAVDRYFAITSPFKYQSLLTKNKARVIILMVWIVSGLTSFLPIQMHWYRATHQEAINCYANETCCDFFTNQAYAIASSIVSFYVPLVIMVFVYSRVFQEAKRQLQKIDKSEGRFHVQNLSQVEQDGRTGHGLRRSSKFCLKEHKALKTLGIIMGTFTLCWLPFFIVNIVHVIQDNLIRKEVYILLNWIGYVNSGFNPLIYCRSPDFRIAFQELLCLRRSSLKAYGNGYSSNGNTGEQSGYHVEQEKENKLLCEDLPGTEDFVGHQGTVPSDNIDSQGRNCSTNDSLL

For the compound `SCCc1cnccn1`, the Potency result in [1], in assay [2], in [3], in assay [4], in assay [5] and in assay [6] was “inactive” in each case. In addition, the Potency entry in assay [7], in [8], in assay [9], in [10], in assay [11] and in assay [12] was “inactive” throughout. Further, the Potency entry in assay [13], in [14], in assay [15], in [16], in assay [17] and in [18] was “inactive” each time.
For `O=C(CN1CCNCC1)NC1CCCCC1`, the Potency result in assay [1], in assay [2], in assay [3], in assay [4], in [5] and in assay [6] was “inactive” each time. For the same compound, the Potency entry in assay [7], in [8], in assay [9], in assay [10], in assay [11] and in assay [12] was “inactive” each time. Moreover, the Potency entry in [13], in assay [14], in [19], in assay [15], in assay [16] and in assay [18] was “inactive” in each case.
Turning to `CC1(C)SC(C)(C)SC(C)(C)S1`, the Potency result in assay [1], in assay [20], in [3], in assay [6], in assay [7] and in [8] was “inactive” in each case. The Potency result in assay [10], in assay [11], in assay [12], in assay [13], in assay [14] and in assay [19] was “inactive” in each case. Moreover, the Potency entry in assay [15], in [16], in [17] and in [18] was “inactive” throughout.
Turning to `CC1=CCC(C(C)C)C=C1` (stereo not given), the Potency result in assay [1], in [2], in assay [3], in assay [4], in assay [5] and in assay [6] was “inactive” in each case. In addition, the Potency entry in assay [7], in assay [8], in assay [9], in assay [10], in assay [11] and in assay [12] was “inactive” each time. The Potency result in [13], in assay [14], in assay [19], in assay [15], in assay [16] and in assay [17] was “inactive” each time. The Potency entry in [18] is “inactive”.
`CC(C(O)c1ccccc1)N(C)CCOC(c1ccccc1)c1ccccc1` (stereo not given): the Potency in assay [1] is 18.8 µM (active); in assay [11], 23.9 µM (active); in [12], 1.16 µM (active). Also, the Potency entry in [20], in assay [3], in assay [4], in assay [6], in assay [8] and in assay [13] was “inactive” each time. The Potency entry in assay [17] and in assay [18] was “inactive” in each case.
Consider `C=CCOC(=O)CCC1CCCCC1`, for which the Potency result in [1], in [2], in [3], in [4], in [5] and in assay [6] was “inactive” in each case. Further, the Potency entry in [7], in assay [8], in assay [9], in assay [10], in assay [11] and in assay [12] was “inactive” in each case. Besides, the Potency entry in [13], in [14], in assay [19], in [15], in assay [16] and in assay [18] was “inactive” in each case.
